The structures appear in SMILES notation. Results filed as inconclusive are left out. Unmarked numbers belong to inactive results. Calls of active or inactive are those of the source. The call rests on the fitted dose curve; in most records, active means well fitted curve in the direction sought with a large enough effect in the repeat runs; inconclusive means weak or mixed curves; inactive means no such curve, though single readings can be large; an effect the other way counts as inactive or inconclusive.

Experimental findings from PubChem BioAssay (Tox21) are described below.

A short description of assay [1]: A CellTox Green Cytotoxicity Assay to monitor cytotoxicity in HEK293 cells - 40 hour (AID 1224871). Further: nearly all actives have a fitted effect of over 45% in size. An outline of the steps: (§1)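 HEK293 cells premixed with CellTox Green dye were seeded at 600 cells/well and left 5 h at 37 C/5% CO2 before pin transfer of 23 nL compound in DMSO. Fluorescence from dye bound to dead-cell DNA was read during 40 h treatment.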
Assay [2] is described as follows: qHTS RealTime-Glo MT Cell Viability Assay in HEK293 cells - 16 hour (AID 1224872). Further: nearly all actives have a fitted effect of over 50% in size. Further: potency means the concentration at half of the fitted maximal effect. An outline of the steps: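 Luminescence generated by NanoLuc from substrate produced by living HEK293 cells served as the viability signal. Each value reflects the reading at its stated time point during continuous 40 h compound exposure at 37 C.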
A general note: Quantitative high-throughput screening tests each substance at several concentrations.

A short description of assay [3]: qHTS RealTime-Glo MT Cell Viability Assay in HepG2 cells - 8 hour (AID 1224873). Further: nearly all actives have a fitted effect of over 55% in size. The method in brief:
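HepG2 cells (600/well) mixed with RealTime-Glo MT reagent, settled 5 h at 37 C/5% CO2 before compound addition. Nonlytic NanoLuc luminescence from viable-cell prosubstrate reduction read repeatedly during 40 h treatment at 37 C.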

Assay [4] is described as follows: qHTS RealTime-Glo MT Cell Viability Assay in HEK293 cells - 40 hour (AID 1224874). Further: nearly all actives have a fitted effect of over 50% in size. Further: potency means the concentration at half of the fitted maximal effect. The settings on record: RealTime-Glo luminescence; max response: active compounds read low. The method in brief:
(§2)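 HEK293 cells mixed with RealTime-Glo reagents (NanoLuc plus cell-permeant prosubstrate) at 600 cells/well, preincubated 5 h at 37 C/5% CO2, then given 23 nL compound in DMSO. Nonlytic luminescence from viable cells was read at 0, 8, 16, 24, 32 and 40 h.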

Assay [5] is described as follows: A CellTox Green Cytotoxicity Assay to monitor cytotoxicity in HEK293 cells - 24 hour (AID 1224875). Further: series mostly up to about 77 µM; nearly all actives have a fitted effect of over 45% in size. The method in brief: as §1
Assay [6] is described as follows: A CellTox Green Cytotoxicity Assay to monitor cytotoxicity in HepG2 cells - 16 hour (AID 1224876). Further: nearly all actives have a fitted effect of over 45% in size. The method in brief:
(§3)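 HepG2 cells were seeded together with the CellTox Green dye at 600 cells/well, left 5 h at 37 C/5% CO2, then given compounds in DMSO. Fluorescence from dye bound to dead-cell DNA was read repeatedly over 40 h of treatment at 37 C.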

Assay [7] is described as follows: qHTS RealTime-Glo MT Cell Viability Assay in HepG2 cells - 32 hour (AID 1224877). Further: nearly all actives have a fitted effect of over 55% in size. An outline of the steps:
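Tox21 10K library screened in qHTS format on HepG2 cells carrying RealTime-Glo reagents. Compounds were added after a 5 h preincubation, and the luminescent signal from continuous culture was measured repeatedly during 40 h treatment.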

Assay [8] is described as follows: A CellTox Green Cytotoxicity Assay to monitor cytotoxicity in HepG2 cells - 24 hour (AID 1224878). Further: nearly all actives have a fitted effect of over 45% in size. The method in brief: as §3
Assay [9] is described as follows: A CellTox Green Cytotoxicity Assay to monitor cytotoxicity in HepG2 cells - 40 hour (AID 1224879). Further: nearly all actives have a fitted effect of over 40% in size. The method in brief:
as §3

The nature of assay [10]: qHTS RealTime-Glo MT Cell Viability Assay in HEK293 cells - 0 hour (AID 1224880). An outline of the steps:
as §2
On the % scale 0 is the no-effect control and ±100 the full control effect.

In the case of `CCOP(=O)(CN(CCO)CCO)OCC`, the Potency entry in assay [1], in assay [2], in assay [5], in assay [6], in assay [7] and in assay [8] was “inactive” each time. Moreover, in [9], the Potency entry was “inactive”. For the same molecule, the molecule was called inactive in assay [3] and in assay [10]. Moreover, the max response in assay [4] is 1.2%.
Consider `O=CCCl`, for which the Potency entry in [1], in assay [2], in [5], in [6], in assay [7] and in assay [8] was “inactive” each time. Moreover, the Potency entry in [9] is “inactive”. Also, the molecule was classed as inactive in assay [3] and in assay [10]. In addition, the max response in assay [4] is 6.03%.
Take `C=C(Cl)CCl`: the Potency result in [1], in assay [2], in assay [5], in [6], in assay [7] and in assay [8] was “inactive” each time. The Potency result in assay [9] was “inactive”. The call in assay [3] and in assay [10] was inactive. Also, in [4], the max response was -1.15%.
In the case of `S=C=S`, the Potency entry in assay [1], in assay [2], in assay [5], in assay [6], in [7] and in assay [8] was “inactive” each time. Moreover, the Potency result in [9] was “inactive”. Moreover, the call in assay [3] and in assay [10] was inactive. Also, the max response in [4] is 6.94%.
Take `CN=CNc1ccc(C)cc1C`: the Potency entry in [1], in assay [2], in assay [5], in assay [6], in assay [7] and in assay [8] was “inactive” throughout. For the same molecule, in [9], the Potency result is “inactive”. Also, the molecule was called inactive in assay [3] and in [10]. Further, the max response in [4] was 5.53%.
Take `C=CC(=O)OCCN(C)C`: the Potency entry in assay [1], in [2], in assay [5], in [6], in [7] and in [8] was “inactive” in each case. Besides, the Potency entry in assay [9] was “inactive”. The result in assay [3] and in assay [10] was inactive. Besides, the max response in assay [4] is 14.5%.
`C1CN2CCC1CC2`: the Potency entry in assay [1], in assay [2], in assay [5], in assay [6], in assay [7] and in assay [8] was “inactive” each time. Moreover, in [9], the Potency entry was “inactive”. For the same molecule, the outcome in assay [3] and in [10] was inactive. Further, the max response in assay [4] is 0.665%.
Consider `O=C(NC(=O)c1c(F)cccc1F)Nc1cc(Cl)c(F)c(Cl)c1F`, for which the Potency entry in assay [1], in assay [2], in assay [5], in [6], in assay [7] and in assay [8] was “inactive” in each case. Besides, the Potency entry in assay [9] is “inactive”. Besides, the result in [3] and in assay [10] was inactive. Further, the max response in assay [4] is -0.171%.
Consider `Clc1nc(Cl)nc(Nc2ccccc2Cl)n1`, for which the Potency entry in [1], in assay [2], in assay [5], in [6], in assay [7] and in [8] was “inactive” throughout. The Potency result in assay [9] was “inactive”. The molecule was classed as inactive in [3] and in assay [10]. Further, the max response in [4] is 11.5%.
With `C=C(C)[C@H]1CN[C@H](C(=O)O)[C@H]1CC(=O)O`, the Potency result in [1], in [2], in assay [5], in [6], in assay [7] and in [8] was “inactive” each time. Moreover, the Potency result in [9] was “inactive”. Moreover, the outcome in [3] and in assay [10] was inactive. Besides, in assay [4], the max response was 0.763%.
Regarding `CC1NCCOC1c1ccccc1` (stereo not given), the Potency entry in [1], in assay [2], in assay [5], in assay [6], in assay [7] and in assay [8] was “inactive” in each case. Moreover, the Potency entry in assay [9] was “inactive”. In addition, the result in [3] and in assay [10] was inactive. The max response in assay [4] was 4.25%.
For the molecule `CC(Cc1ccccc1)NCCn1cnc2c1c(=O)n(C)c(=O)n2C` (stereo not given), the Potency result in assay [1], in assay [5], in assay [6], in assay [7], in [8] and in [9] was “inactive” in each case. For the same molecule, the figures for the Potency in [2] and in assay [4] were 15.3 µM (active) and 24.2 µM (active), respectively. The call in [3] and in [10] was inactive.
As to `COC(=O)[C@@H](N)CCCN/C(N)=N/[N+](=O)[O-]`, the Potency entry in [1], in [2], in assay [5], in assay [6], in [7] and in assay [8] was “inactive” in each case. Also, in assay [9], the Potency entry is “inactive”. Besides, the molecule was called inactive in assay [3] and in assay [10]. Besides, in [4], the max response is 6.22%.
In the case of `CC(Cc1ccccc1)NCCCCl` (stereo not given), the Potency entry in [1], in assay [2], in assay [5], in assay [6], in assay [7] and in assay [8] was “inactive” each time. Also, the Potency entry in assay [9] is “inactive”. For the same molecule, the outcome in assay [3] and in assay [10] was inactive. Moreover, the max response in assay [4] is 5.94%.
For the molecule `C=CCC1(C(C)CC)C(=O)NC(=O)NC1=O` (stereo not given), the Potency entry in [1], in assay [2], in assay [5], in [6], in assay [7] and in assay [8] was “inactive” in each case. In addition, the Potency entry in assay [9] was “inactive”. The call in assay [3] and in assay [10] was inactive. The max response in [4] was 5.74%.
As to `CON(C)C(=O)Nc1ccc(Br)cc1`, the Potency result in assay [1], in assay [2], in [5], in assay [6], in assay [7] and in assay [8] was “inactive” in each case. For the same molecule, the Potency entry in [9] is “inactive”. Besides, the molecule was called inactive in assay [3] and in [10]. The max response in [4] was -9.38%.
Regarding `O=C1CCCCC1Cl` (stereo not given), the Potency entry in assay [1], in assay [2], in assay [5], in [6], in [7] and in assay [8] was “inactive” in each case. In [9], the Potency entry was “inactive”. Besides, the call in [3] and in assay [10] was inactive. In addition, in assay [4], the max response was 11.3%.
With `CCN(CC)C1CCCCC1`, the Potency result in assay [1], in assay [2], in [5], in [6], in [7] and in assay [8] was “inactive” in each case. The Potency entry in assay [9] is “inactive”. Further, the result in assay [3] and in assay [10] was inactive. The max response in assay [4] was 2.39%.
Regarding `CC(Cl)(Cl)Cl`, the Potency entry in assay [1], in assay [2], in assay [5], in [6], in assay [7] and in assay [8] was “inactive” each time. Moreover, the Potency entry in assay [9] was “inactive”. In addition, the molecule was called inactive in [3] and in assay [10]. Besides, in [4], the max response is -1.28%.
Turning to `Cl/C=C/CCl`, the Potency entry in [1], in [2], in assay [5], in [6], in assay [7] and in assay [8] was “inactive” in each case. The Potency entry in [9] is “inactive”. In addition, the molecule was called inactive in [3] and in [10]. Moreover, the max response in [4] was 7.85%.
With `CCN(CCO)CCO`, the Potency result in [1], in [2], in assay [5], in assay [6], in [7] and in [8] was “inactive” each time. Also, in assay [9], the Potency entry is “inactive”. Besides, the result in [3] and in assay [10] was inactive. Further, in [4], the max response is 4.13%.
For the molecule `C=CCCC#N`, the Potency result in [1], in assay [2], in [5], in assay [6], in [7] and in [8] was “inactive” in each case. Also, the Potency result in assay [9] is “inactive”. Moreover, the call in assay [3] and in assay [10] was inactive. In assay [4], the max response is 6.33%.
Regarding `Cc1cc(OC(=O)N(C)C)nn1C(=O)N(C)C`, the Potency result in [1], in assay [2], in [5], in assay [6], in [7] and in assay [8] was “inactive” throughout. The Potency result in assay [9] was “inactive”. For the same molecule, the call in [3] and in assay [10] was inactive. For the same molecule, the max response in assay [4] is 2%.
